ERAP1 inh – ERAP1 (human) enzyme inhibition | Q9NZ08 | recombinant ERAP1, Leu-AMC fluorescence, 60 min | inhibition, % at 10.7 µM | 0.15% of 340,000 active;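 active means mean replicate inhibition of at least 30%, or all replicates individually reaching that 30% level; inactive means mean below 30% and not every replicate reaching it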
FGF22 binding – shifts melting point of recombinant human FGF22 | Q9HCT0 | recombinant FGF22 thermal shift, SYPRO orange fluorescence; percent of sucrose octasulfate shift, DMSO zero | activity (Tm shift, normalised), % at 9.99 µM | 1.5% of 340,000 active | AID 651658;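 active means mean Tm shift, scaled 0 neutral to 100 positive control, at about 1.3% or above, every replicate too, limit read from the data; inconclusive means no clear call, values can overlap the other calls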
Target sequence (Q9HCT0 whole entry, looked up): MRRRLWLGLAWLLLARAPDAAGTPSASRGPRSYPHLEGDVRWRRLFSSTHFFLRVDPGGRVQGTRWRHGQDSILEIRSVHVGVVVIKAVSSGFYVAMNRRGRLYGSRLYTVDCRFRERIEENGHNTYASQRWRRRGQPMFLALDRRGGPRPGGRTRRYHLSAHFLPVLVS
RAD52 inh – RAD52 (human) annealing inhibition | 0.46% of 360,000 active | inhibition, % at 18.7 µM | recombinant RAD52 DNA annealing, FRET fluorescence | P43351 | AID 651710;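 active means every replicate showing at least 50% inhibition; inconclusive means mean inhibition at least 50% but not in every replicate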
Target sequence (P43351 whole entry, looked up): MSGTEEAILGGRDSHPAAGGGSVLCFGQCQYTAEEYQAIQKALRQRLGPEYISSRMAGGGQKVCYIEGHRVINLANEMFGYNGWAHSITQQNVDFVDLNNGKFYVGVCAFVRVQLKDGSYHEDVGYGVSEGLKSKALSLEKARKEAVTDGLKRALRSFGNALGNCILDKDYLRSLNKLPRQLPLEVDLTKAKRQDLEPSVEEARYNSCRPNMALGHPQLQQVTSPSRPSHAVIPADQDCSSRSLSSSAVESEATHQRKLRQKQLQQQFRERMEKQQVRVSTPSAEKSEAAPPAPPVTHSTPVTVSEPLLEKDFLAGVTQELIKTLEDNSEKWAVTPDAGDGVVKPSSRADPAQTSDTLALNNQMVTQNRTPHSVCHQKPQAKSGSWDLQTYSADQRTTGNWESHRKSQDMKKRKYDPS
AF4-AF9 inh – inhibitors of human MLL-AF4/AF9 interaction; inhibition, % at 10 µM; AlphaScreen, biotin-AF4 peptide binding to FLAG-AF9; 0.47% of 350,000 active;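 active means every replicate reaching a set inhibition limit, whatever the replicate mean, cut at about 25% in these data; inconclusive means mean inhibition reaches that limit but some replicates miss it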
DENV2 CPE rescue – protects cells from dengue virus 2 cytopathic effect; 1.7% of 350,000 active; DENV2-infected cells, cytopathic effect rescue, plate reader; CPE inhibition, % at 9.99 µM; in the data active means CPE inhibition above about 20%, passing the limit was not always enough; inconclusive means no clear call, values can overlap the other calls; tested in BHK-21 cells
A number is an active result; 0 = inactive; ? = inconclusive; - = no result shown; ! = not active in a repeat. Hits are enriched below; roughly 4% of the tested compounds scored in any of these assays.

SMILES	ERAP1 inh	FGF22 binding	RAD52 inh	AF4-AF9 inh	DENV2 CPE rescue
O=C(NC1CCCC1)N[C@H]1C=C[C@H](CC(=O)N2CCOCC2)O[C@H]1CO	0	0	0	0	56.8
CO[C@H]1CN(C)C(=O)c2ccc(NC(=O)C3CCCC3)cc2OC[C@H](C)N(C)C[C@@H]1C	0	-	0	0	52.1
COc1ccc(C(=O)NC(C)Cc2c[nH]c3ccccc23)cc1 (stereo not given)	0	43.2	0	0	0
C[C@@H]1CCCCO[C@H](CN(C)C(=O)c2ccccc2)[C@H](C)CN([C@@H](C)CO)C(=O)c2cc(NC(=O)Nc3ccc(F)cc3)ccc2O1	0	1.3	0	0	0
Cc1ccccc1-c1ccc([C@H]2[C@@H](CO)N3C(=O)CN(C(=O)Nc4ccc(F)cc4)C[C@@H]23)cc1	0	-	0	0	0
CCc1ccc(C(=O)NNC(=O)c2c(CC)noc2C)cc1	0	0	0	0	37.1
COc1ccc(S(=O)(=O)N(C)C[C@H]2Oc3ccc(NS(=O)(=O)c4cccs4)cc3CC(=O)N([C@@H](C)CO)C[C@@H]2C)cc1	0	0	0	0	26.3
COc1cccc(NC(=O)N2C[C@@H](O)COC[C@@H]3O[C@@H](CC(=O)NCCCN4CCOCC4)CC[C@H]32)c1	-	0	-	-	0
COc1ccc(NC2CC(=O)N(c3cc([N+](=O)[O-])ccc3C)C2=O)cc1 (stereo not given)	0	43.2	0	0	0
N#C[C@@H]1N[C@@H](CO)[C@H]1c1ccc(C#CC2CCCC2)cc1	0	0	0	0	21
C[C@@H]1CN([C@H](C)CO)C(=O)c2cccc(NC(=O)Nc3ccc(C(F)(F)F)cc3)c2O[C@@H]1CN(C)C(=O)Nc1ccc(C(F)(F)F)cc1	0	0	0	0	50
CN(C)C(=O)C[C@H]1CC[C@@H]2[C@H](COC[C@H](O)CN2C(=O)C2CC2)O1	0	0	0	0	0
O=C(Cn1nnc2c(cnn2-c2ccc(F)cc2)c1=O)Nc1ccccc1C(F)(F)F	0	43	0	0	-
CC(=O)N1CCN(Cc2nc(-c3cccc(Cl)c3)no2)CC1	0	43	0	0	0
C[C@@H]1CN([C@H](C)CO)S(=O)(=O)c2ccc(C#CCN(C)C)cc2O[C@H]1CN(C)Cc1ccc(F)cc1	0	0	0	0	0
CCN(C[C@H]1[C@H](c2ccccc2)[C@H](CO)N1C(C)=O)C(=O)NC(C)C	0	0	0	0	27.2
CCCNC(=O)Nc1ccc2c(c1)C(=O)N(C)C[C@@H](OC)[C@H](C)CN(C)[C@@H](C)CO2	0	0	0	0	0
O=C(C[C@@H]1C[C@@H]2c3cc(NC(=O)NC4CCCC4)ccc3O[C@@H]2[C@@H](CO)O1)NCCN1CCCCC1	0	0	0	0	0
CN1C(=O)c2cc(NC(=O)c3ccccc3F)ccc2OC[C@H]2O[C@@H](CC(=O)NCc3ccc4c(c3)OCO4)CC[C@H]21	0	0	0	0	0
C[C@@H]1CCCCO[C@H](CN(C)C(=O)Nc2cccc3ccccc23)[C@@H](C)CN([C@@H](C)CO)C(=O)c2cc(NS(=O)(=O)c3cn(C)cn3)ccc2O1	-	0	-	-	89
Cc1ccc(-c2ccc3nnc(SCC(N)=O)n3n2)cc1	0	43	0	0	0
O=C(NCC[C@@H]1CC[C@H](NS(=O)(=O)c2cccc(F)c2)[C@@H](CO)O1)C1CCCC1	0	0	0	0	0
COc1ccc2ccc3cccc[n+]3c2c1	43.2	0	0	0	0
Cc1ccc(NC(=O)NC2CCCc3ccccc32)cc1 (stereo not given)	0	0	0	0	0
CN(C)C(=O)c1cccc(-c2ccccc2[C@H]2[C@@H](C#N)N(C(=O)C3CC3)[C@@H]2CO)c1	0	0	0	0	69
SMILES	ERAP1 inh	FGF22 binding	RAD52 inh	AF4-AF9 inh	DENV2 CPE rescue
CN(Cc1ccon1)Cc1cn[nH]c1-c1ccc(-c2ccccc2)cc1	0	43.1	0	0	-
O=C(CN1CCOCC1)N1CCCCN2[C@H](CO)[C@@H](c3ccc(-c4ccccc4)cc3)[C@H]2C1	0	0	0	0	54
CS(=O)(=O)N1CCN(c2ccccc2[N+](=O)[O-])CC1	0	43.3	0	0	0
Cc1noc(C)c1S(=O)(=O)Nc1ccc2c(c1)C(=O)N([C@@H](C)CO)C[C@@H](C)[C@@H](CN(C)S(C)(=O)=O)O2	0	0	0	0	0
C[C@H](CO)N1C[C@H](C)[C@@H](CN(C)C(=O)Nc2ccc(C(F)(F)F)cc2)Oc2c(NC(=O)C3CC3)cccc2C1=O	-	0	0	-	0
COC(=O)CCc1ccc(O)cc1	0	0	0	0	0
COc1ccc(-c2[nH]ncc2CN2CCCN(c3ccccc3)CC2)c(F)c1	0	-	0	0	0
Cc1ccc(NC(=S)N(CCCN2CCCC2)Cc2cccn2Cc2ccc(Cl)cc2)cc1Cl	0	0	0	?	0
C[C@H](CO)N1C[C@H](C)[C@@H](CN(C)Cc2ccc(Oc3ccccc3)cc2)Oc2c(NC(=O)Nc3cccc4ccccc34)cccc2C1=O	0	0	0	0	0
CN1C(=O)c2cc(NS(=O)(=O)c3ccc(F)cc3)ccc2OC[C@@H]2O[C@@H](CC(=O)NCC(F)(F)F)CC[C@@H]21	0	0	0	0	0
Fc1cccc(-c2ccc(C3[C@@H]4CN(Cc5cccnc5)C[C@H]3N4)cc2)c1 (stereo not given in full)	0	-	55.2!	0	0
CCCCN1C=C(C(C)=O)C(=O)CC1	0	0	0	0	46.8
O=C(NCC[C@@H]1CC[C@H](NS(=O)(=O)c2ccc(Cl)cc2)[C@@H](CO)O1)Nc1ccc(F)cc1	0	-	0	0	0
COc1ccc(S(=O)(=O)N[C@H]2CC[C@@H](CC(=O)NCc3ccccc3F)O[C@H]2CO)cc1	0	0	0	0	59
C[C@H]1CCCCO[C@H](CN(C)S(=O)(=O)c2cccs2)[C@@H](C)CN([C@@H](C)CO)C(=O)c2cc(NC(=O)Nc3ccc(F)cc3)ccc2O1	0	0	0	0	0
CNC[C@H]1Oc2cc(C#Cc3ccccc3F)ccc2S(=O)(=O)N([C@H](C)CO)C[C@@H]1C	0	0	0	0	0
COCCNC(=O)C[C@@H]1CC[C@H]2[C@@H](COC[C@@H](O)CN2S(=O)(=O)c2ccccc2C)O1	0	0	0	0	0
COc1ccc2[nH]c(C)c(CCNC(=S)Nc3cc(C)ccc3C)c2c1	0	0	0	0	0
CCOc1cc(C(=O)N2CCC(CC3CC(c4cccc(Br)c4)=NO3)(C(=O)NCC3CCCCC3)CC2)cc(OCC)c1OCC (stereo not given)	0	0	0	0	-
COc1ccc(S(=O)(=O)Nc2ccc3c(c2)C(=O)N([C@@H](C)CO)C[C@H](C)[C@H](CN(C)C(=O)Cc2ccccc2)OCCCC[C@H](C)O3)cc1	0	0	0	0	0
Cc1ccc(C(NC(=O)N2CCCC2)C(Cl)Cl)cc1F (stereo not given)	0	44	0	0	0
CS(=O)(=O)N1CCC(C(=O)NCCc2ccccc2)CC1	0	-	0	-	-
O=C(O)C1Cc2[nH]cnc2C(c2ccc(F)cc2)N1 (stereo not given)	0	43	0	0	0
O=C(Nc1cccc(-n2cnnn2)c1)C1CCCN(Cc2cccc(C(F)(F)F)c2)C1 (stereo not given)	0	0	0	0	0
CCN1CCN(C(=O)NC(c2ccc(C)c(F)c2)C(Cl)Cl)CC1 (stereo not given)	0	44	0	0	0
C[C@H]1CCCCO[C@@H](CN(C)C(=O)Nc2ccc(C(F)(F)F)cc2)[C@@H](C)CN([C@@H](C)CO)C(=O)c2cc(NC(=O)Cc3ccccc3)ccc2O1	-	0	-	-	0
O=C(O)c1cccc(N2C(=O)c3cccc(Oc4ccc(Cl)cc4)c3C2=O)c1	0	43.5	0	0	0
